# Data from ChEMBL document CHEMBL3988442, “University of Dundee, Small-Polar-MMV Screening Library” (2021).
# Target: Shiga toxin 2 (Escherichia coli O157:H7) (UniProt P09385+P09386)
# Experiment: E. coli 0.157:H7 Shiga Toxin SOP - stx2 screening assay
# Type: functional
# Design: scale not given: direction of the effect not stated beside the values
# Conditions: 30 µM
row,Structure (SMILES),Percent Effect [%]
1,CN(C)c1ccccc1C(=O)N1C[C@@H](CN2CCOCC2)[C@@H](CO)C1,10.2
2,Cc1ccc(CCC(=O)N(C)CCN2CCOCC2)c(C)c1,-8.65
3,c1ccc(OC2CCCC2)c(CNC2CCc3ncnn3C2)c1 (stereo not given),9.47
4,O=C(Cc1ccc(F)cc1)NCCNCC1CNc2ccnn2C1 (stereo not given),-33.6
5,Cc1nc(C)n(CC2CCCN2Cc2cn3c(C)cccc3n2)n1 (stereo not given),-2.35
6,Cc1ccc(CN2CC[C@H]3OCC[C@@H](c4nc(C)no4)[C@H]3C2)cc1,8.54
7,Cc1cc(CN2CCN(C(=O)NC(C)Cn3ccnc3)CC2)no1 (stereo not given),21
8,Cn1ncc2c(=O)[nH]c(CN(Cc3cccc(F)c3)C3CC3)nc21,3.9
9,Cc1nc(C)n(CC2CCCN2CC(=O)Nc2ccnn2C(C)C)n1 (stereo not given),23.4
10,Cc1nc(NCc2cccnc2)c2c(n1)c(C)nn2C,-31.1
11,Cc1ccc(Cl)cc1N1CCC(CNC(=O)CCn2ccnn2)C1 (stereo not given),-49.4
12,CCc1[nH]ncc1C(=O)N1CCCN(Cc2cnn(C)c2)CC1,17.2
13,O=C(NS(=O)(=O)c1ccc2c(c1)OCCO2)c1ccc(Br)cc1F,8.44
14,COC(=O)CCc1c(C)nn(-c2nc(C)cc(=O)[nH]2)c1C,-12.7
15,COc1ncnc2c1CCN(c1cc(C(F)(F)F)ncn1)CC2,-1.32
16,COc1ccc(CN2CCC3(CC(Nc4ccncn4)C3)C2)c(OC)c1 (stereo not given),-11.8
17,Cc1ccc(C(=O)CCC(=O)N2CCC(c3nncn3C)CC2)cc1,-30.7
18,NC(=O)c1cc(C2CCCN(CCCOc3ccccc3)C2)n[nH]1 (stereo not given),-26
19,CN(C)S(=O)(=O)N1CCC2(COCc3cnc(-c4ccccc4)nc32)C1 (stereo not given),-12.6
20,c1cnnc(N2CCCC(NCc3ccc(-n4ccnc4)cc3)C2)c1 (stereo not given),10.2

row,Structure (SMILES),Percent Effect [%]
1,COCC1CCCN(C(=O)c2cc(Cn3ccc4ccccc43)[nH]n2)C1 (stereo not given),-24.9
2,O=C(NC1CC1)c1ccc2ccc(N3CCN(CC4CC4)CC3)n2c1,-80.6
3,Cc1ncnc2c1CCN(c1cc(C(F)(F)F)ncn1)CC2,6.49
4,Cc1oc(C)c(C(=O)NCc2ccccc2S(=O)(=O)N(C)C)c1C,37.9
5,CC1CN(CC(=O)NC2CCCC2)CCN1c1ccc2nncn2n1 (stereo not given),-41.8
6,CCn1ccc(C(=O)NCCCN2CCOCC2)n1,-55.1
7,O=C(O)[C@@H]1CN(C(=O)c2ccc3[nH]nnc3c2)C[C@H]1c1cccc(F)c1,-15.6
8,CCC(=O)N1CCC2(CC1)COc1ccccc1S(=O)(=O)N(C)C2,6.18
9,Cc1ccc(NC(=O)NC(C)c2nc[nH]n2)cc1 (stereo not given),5.92
10,Cc1cc(C(=O)N2CCN(C(=O)Cc3ccccn3)CC2)c(C)s1,7.06
11,CCOCC(=O)N1CCC(Oc2ccc(Cl)cn2)CC1,-2.19
12,CC(=O)NCCc1ccc(C(=O)N2CCCC2c2cnn(C)c2)cc1 (stereo not given),21.3
13,NC(=O)C1CCN(C(=O)c2ccn(-c3ccc(F)cc3)n2)C1 (stereo not given),3.03
14,CCc1nc(C2CCCN2C(=O)c2cc(C3CC3)[nH]n2)no1 (stereo not given),8.24
15,O=C(c1cccnc1-n1cncn1)N1CCN(CC2CC2)CC1,-1.68
16,Cc1nc(C2CCCN(C(=O)C(C)(C)n3cc(Cl)cn3)C2)no1 (stereo not given),-14.3
17,O=C(N1CCCC1)N1CCN(CC2CC2)c2ncccc2C1,-4.59
18,COc1cccc(CN(C)S(=O)(=O)N2CCOCC2)c1,9.56
19,CC(C)CNC(=O)NC(=O)CNc1ccccc1SCC(C)C#N (stereo not given),4.99
20,CS(=O)(=O)N1CCC(O)(Cn2c(C3CC3)nc3ccccc3c2=O)CC1,11.1
